The text below walks through data of PubChem BioAssay (Tox21).

“And” between values parts separate entries of the source, which are not always exact repeats. Equal entries are not always repeated. Inconclusive results are not listed. More than one record can exist for a structure, and the calls need not agree. The source made the active and inactive calls. Unless noted, the call rests on the fitted dose curve; in most records, active means well fitted curve in the direction sought with a large enough effect in the repeat runs; inconclusive means weak or mixed curves; inactive means no such curve, though single readings can be large; an effect the other way counts as inactive or inconclusive.

A short description of test [1]: qHTS assay to identify small molecule agonists of the progesterone receptor (PR) signaling pathway - cell viability counter screen (AID 1346799; calls by dose curve; further: nearly all actives have a fitted effect of over 45% in size). The essentials: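 Luminescence from CellTiter-Glo, added after the beta-lactamase FRET read in the same wells, gave cytotoxicity in PR-UAS-bla HEK293T cells treated with compounds for 16 hr at 37C.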
(In general: qHTS replaces the single test concentration by a dilution series.)

Test [2] can be described thus: qHTS assay to identify small molecule antagonists of the TGF-beta/Smad signaling pathway - cell viability counter screen (AID 1346824). Further: nearly all actives have a fitted effect of over 50% in size. In a few lines: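 SBE-bla HEK 293T cells, incubated overnight, then compound plus 0.25 ng/mL TGF-beta1 (stock added) for 5 hr at 37 C. Viability was read in the same wells by CellTiter-Glo luminescence after 30 min at room temperature.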

The nature of test [3]: qHTS assay to identify small molecule agonists of the TGF-beta/Smad signaling pathway - cell viability counter screen (AID 1346829). Further: top concentration of the series differs between compounds; nearly all actives have a fitted effect of over 45% in size. The essentials:
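SBE-bla HEK 293T cells plated overnight, compound exposure 5 hr at 37 C. Viability read in the same wells by CellTiter-Glo luminescence after 30 min at room temperature, following the beta-lactamase read.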

Test [4] is described as follows: qHTS assay to identify small molecule agonists of the TGF-beta/Smad signaling pathway (AID 1346859; active means well fitted activation curve with a large enough effect in the signal ratio in the repeat runs, not every such curve was filed as active; the % refers to the signal ratio; further: series mostly up to about 77 µM). The essentials: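 SBE-bla HEK 293T, 4,000 cells/well, plated o/n; cpd in DMSO, 5 hr, 37 C/5% CO2; B/G FRET substrate 2 hr RT; ex 405, em 460/530 nm.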
Test [5] is described as follows: Human pregnane X receptor (PXR) small molecule agonists, qHTS cell viability counter screen (AID 1346977). Further: nearly all actives have a fitted effect of over 50% in size. Further: potency means the concentration at half of the fitted maximal effect. In a few lines: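 PXR-Luc HepG2, 2,000 cells/well, 5% charcoal-stripped FBS; 5hr settle; cpd 24hr, 37C/5% CO2; CellTiter-Fluor at 23hr, read 1hr later (fluorescence).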
Test [6] is described as follows: Caspase-3/7 induction in HepG2 cells by small molecules, qHTS assay (AID 1346978). Further: nearly all actives have a fitted effect of over 15% in size. In a few lines: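 Wild-type HepG2 cells, 2,000/well, settled 5 hr at 37 C and 5% CO2, then compound-treated for 17 hr; caspase-3/7 activity read by luminescent Caspase-Glo 3/7 after 30 min at room temperature.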
Test [7] can be described thus: Caspase-3/7 induction in CHO-K1 cells by small molecules, qHTS assay (AID 1346980). Further: nearly all actives have a fitted effect of over 15% in size. In a few lines: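 Wild-type CHO-K1 cells exposed to compounds for 17hr at 37 C, 5% CO2. Caspase-3/7 activity then measured by Caspase-Glo 3/7 luminescence after 30min at room temperature.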
Test [8] is described as follows: Caspase-3/7 induction in HepG2 cells by small molecules, qHTS cell viability counter screen (AID 1346981). Further: series mostly up to about 92 µM; nearly all actives have a fitted effect of over 30% in size. In a few lines: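 Treatment of HepG2 cells with DMSO-delivered compounds ran 16 hr at 37 C following a 5-hr pre-incubation of 2,000 cells/well. CellTiter-Fluor fluorescence, read after 1 hr, served as the viability measure in a qHTS format.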
The target in test [9] is Nuclear receptor subfamily 1 group I member 2 (Rattus norvegicus) (UniProt Q9R1A7). The experiment in a line: Rat pregnane X receptor (rPXR) activation by small molecules, qHTS assay (AID 1346983). Further: nearly all actives have a fitted effect of over 20% in size. Further: potency means the concentration at half of the fitted maximal effect. To be noted: rPXR luciferase reporter cells, One-Glo luminescence, 24 h; max activation: stronger effect = higher value. In a few lines: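 Cell-based rPXR activation assay: rPXR cells, 2,000 per well, rested 5hr at 37 C, then exposed to compounds in DMSO for 24 hr at 37 C. Luciferase activity read by One-Glo luminescence after 30 min at room temperature.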
Chain of Nuclear receptor subfamily 1 group I member 2 (Rattus norvegicus) (Q9R1A7 whole entry, looked up): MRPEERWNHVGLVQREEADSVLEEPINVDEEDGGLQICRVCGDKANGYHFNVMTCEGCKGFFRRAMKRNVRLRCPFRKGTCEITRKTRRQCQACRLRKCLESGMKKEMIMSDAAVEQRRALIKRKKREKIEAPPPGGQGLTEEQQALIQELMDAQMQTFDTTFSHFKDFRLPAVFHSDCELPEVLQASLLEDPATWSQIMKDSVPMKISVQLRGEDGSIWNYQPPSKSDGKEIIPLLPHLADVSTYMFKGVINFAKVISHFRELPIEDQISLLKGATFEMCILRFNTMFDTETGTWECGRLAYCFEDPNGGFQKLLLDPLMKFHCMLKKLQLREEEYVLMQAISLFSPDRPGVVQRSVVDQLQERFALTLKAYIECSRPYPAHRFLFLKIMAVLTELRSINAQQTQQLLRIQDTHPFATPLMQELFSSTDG

Test [10] deals with Voltage-gated inwardly rectifying potassium channel KCNH2 (Homo sapiens) (UniProt Q12809). The experiment in a line: Human Ether-a-go-go-Related Gene (hERG) channel small molecule antagonists: fluorescence cell-based qHTS assay (AID 1671200).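 Further: hERG-expressing U2OS cells given a thallium stimulus after FluxOR II dye loading; series mostly up to about 77 µM; nearly all actives have a fitted effect of over 50% in size.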 In a few lines:
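Channel function was assessed by thallium flux. Cells seeded the previous day and kept at 37 C took up FluxOR II dye over 1 h in the dark at room temperature, then sat another 10 min before stimulation.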
A general note: The hERG channel carries a current that helps repolarise heart muscle cells.

The target in test [11] is Thyrotropin-releasing hormone receptor (Homo sapiens) (UniProt P34981). The experiment in a line: qHTS assay to identify small molecule antagonists of the thyrotropin-releasing hormone receptor (TRHR) signaling pathway (AID 1346877; active means well fitted inhibition curve with a large enough effect in the repeat runs, not every such curve was filed as active; further: series mostly up to about 51 µM). In a few lines: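 Overnight-plated (18 h, 37 °C) HEK293 cells expressing TRHR were dye-loaded 2 h, treated with compound, then stimulated with TRH at 1 nM final. Fluorescence intensity was captured every second for 3 min.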
Chain of Thyrotropin-releasing hormone receptor (Homo sapiens) (P34981 whole entry, looked up): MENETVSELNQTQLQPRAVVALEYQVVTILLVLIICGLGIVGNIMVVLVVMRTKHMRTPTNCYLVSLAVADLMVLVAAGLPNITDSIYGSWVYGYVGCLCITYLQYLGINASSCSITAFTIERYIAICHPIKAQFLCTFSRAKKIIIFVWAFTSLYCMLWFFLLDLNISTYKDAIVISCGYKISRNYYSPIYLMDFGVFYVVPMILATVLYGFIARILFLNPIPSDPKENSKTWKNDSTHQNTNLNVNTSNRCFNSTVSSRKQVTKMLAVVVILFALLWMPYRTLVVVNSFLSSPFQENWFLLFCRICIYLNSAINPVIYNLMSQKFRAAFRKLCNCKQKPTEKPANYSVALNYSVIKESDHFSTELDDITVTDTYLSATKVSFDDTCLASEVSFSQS

Test [12] shares this target. The test can be described thus: qHTS assay to identify small molecule agonists of the thyrotropin-releasing hormone receptor (TRHR) signaling pathway (AID 1346891; calls by dose curve; further: series mostly up to about 58 µM). In a few lines:
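Intracellular calcium rise, read as fluorescence every second for 3 min, served as the agonist signal in dye-loaded HEK293 cells expressing TRHR; each compound ran at 15 concentrations in triplicate.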

Test [13] is described as follows: Caspase-3/7 induction in CHO-K1 cells by small molecules, qHTS cell viability counter screen (AID 1346979). Further: nearly all actives have a fitted effect of over 35% in size. The essentials: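 Cells (CHO-K1, wild type) are plated at 1,500 per well and incubated 5hr. Test compounds in DMSO are then pinned in, followed by 16hr at 37C and 5% CO2. Viability is read by CellTiter-Fluor fluorescence after 1hr.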
Test [14] has as its target Nuclear receptor subfamily 1 group I member 2 (Homo sapiens) (UniProt O75469). The experiment in a line: Human pregnane X receptor (PXR) small molecule agonists, qHTS assay (AID 1346982). Further: nearly all actives have a fitted effect of over 35% in size. Further: potency means the concentration at half of the fitted maximal effect. In a few lines:
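Stable HepG2 line reporting PXR-mediated CYP3A4 expression via luciferase. Treatment: 24 hr with compounds in DMSO at 37 C. Detection: ONE-Glo luminescence.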

Test [15] concerns the target Cytochrome P450 2D6 (Homo sapiens) (UniProt P10635). The experiment in a line: Cytochrome P450 Family 2 Subfamily D Member 6 (CYP2D6) small molecule antagonists: luciferase reporter qHTS assay (AID 1671196). Further: nearly all actives have a fitted effect of over 50% in size. Further: potency means the concentration at half of the fitted maximal effect. On activity change, negative = inhibition: series mostly up to about 120 µM. The essentials: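 Chemicals tested for interference with CYP2D6 activity; proluciferin substrate, NADPH regeneration, 1 h at room temperature, luminescent detection.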
(In general: Reporter assays use an easily measured gene product as a stand-in for the process of interest.)

The target of test [16] is Cytochrome P450 2C19 (Homo sapiens) (UniProt P33261). The test can be described thus: Cytochrome P450 Family 2 Subfamily C Member 19 (CYP2C19) small molecule antagonists: luciferase reporter qHTS assay (AID 1671197). Further: nearly all actives have a fitted effect of over 65% in size. Further: potency means the concentration at half of the fitted maximal effect. On activity change, negative = inhibition: series mostly up to about 120 µM. In a few lines:
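P450-Glo CYP2C19 system: enzyme-substrate mix with compound 10 min at room temperature, then NADPH regeneration solution, 1 h at 37C. Proluciferin-to-luciferin conversion detected by luminescence after 20 min with detection reagent; ketoconazole as positive control.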

In test [17] the target is Cytochrome P450 2C9 (Homo sapiens) (UniProt P11712). The test can be described thus: Cytochrome P450 Family 2 Subfamily C Member 9 (CYP2C9) small molecule antagonists: luciferase reporter qHTS assay (AID 1671198). Further: nearly all actives have a fitted effect of over 50% in size. Further: potency means the concentration at half of the fitted maximal effect. On activity change, negative = inhibition: series mostly up to about 120 µM. In a few lines:
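P450-Glo proluciferin substrate with CYP2C9 enzyme; 10 min RT preincubation, then NADPH regeneration 1 h at 37C; luciferin detection reagent 20 min RT, luminescence in relative luminescence units.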

For test [18], the target named is Cytochrome P450 1A2 (Homo sapiens) (UniProt P05177). The experiment in a line: Cytochrome P450 Family 1 Subfamily A Member 2 (CYP1A2) small molecule antagonists: luciferase reporter qHTS assay (AID 1671199). Further: nearly all actives have a fitted effect of over 50% in size. Further: potency means the concentration at half of the fitted maximal effect. On activity change, negative = inhibition: series mostly up to about 120 µM. In a few lines:
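Read-out is luminescence from luciferin detection reagent (20 min) proportional to CYP1A2 activity; compounds in DMSO preincubated 10 min with enzyme and proluciferin substrate, then NADPH regeneration solution, 1 h, room temperature.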

For test [19], the target named is Cytochrome P450 3A4 (Homo sapiens) (UniProt P08684). The test can be described thus: Cytochrome P450 Family 3 Subfamily A Member 4 (CYP3A4) small molecule antagonists: luciferase reporter qHTS assay (AID 1671201). Further: nearly all actives have a fitted effect of over 50% in size. Further: potency means the concentration at half of the fitted maximal effect. On activity change, negative = inhibition: series mostly up to about 120 µM. In a few lines:
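Compounds in DMSO were pin-transferred onto CYP3A4 enzyme-substrate mix and held 10 min at room temperature. NADPH regenerating solution started the reaction for 1 h; luciferin detection reagent stopped it, and luminescence was read after 20 min.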

The target of test [20] is Nuclear receptor subfamily 1 group I member 2 (Homo sapiens) (UniProt O75469). The test can be described thus: Human pregnane X receptor (PXR) activation by small molecules, qHTS assay (AID 1346985). Further: nearly all actives have a fitted effect of over 40% in size. The essentials:
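DPX-2 cells (HepG2 co-transfected with a PXR response element and a CYP3A4-promoter luciferase construct) were seeded at 2,000 per well, rested 5 hr at 37C, then exposed to DMSO-dissolved compounds for 24 hr. Activation was read as luciferase luminescence.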
On the % scale 0 is the no-effect control and ±100 the full control effect.

Chain of Cytochrome P450 2C9 (Homo sapiens) (P11712 whole entry, looked up): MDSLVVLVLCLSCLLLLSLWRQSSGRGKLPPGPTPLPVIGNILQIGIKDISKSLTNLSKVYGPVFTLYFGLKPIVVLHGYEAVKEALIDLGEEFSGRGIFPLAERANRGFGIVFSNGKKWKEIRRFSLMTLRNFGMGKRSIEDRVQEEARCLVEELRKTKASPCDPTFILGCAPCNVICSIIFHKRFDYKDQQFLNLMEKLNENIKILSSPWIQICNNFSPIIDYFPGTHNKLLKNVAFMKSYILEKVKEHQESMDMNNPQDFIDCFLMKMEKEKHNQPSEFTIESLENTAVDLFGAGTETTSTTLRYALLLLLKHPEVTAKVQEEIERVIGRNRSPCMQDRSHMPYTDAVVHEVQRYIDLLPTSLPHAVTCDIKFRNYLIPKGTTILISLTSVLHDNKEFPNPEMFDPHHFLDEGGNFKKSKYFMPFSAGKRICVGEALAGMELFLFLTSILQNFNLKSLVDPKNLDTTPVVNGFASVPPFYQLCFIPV
Chain of Cytochrome P450 1A2 (Homo sapiens) (P05177 whole entry, looked up): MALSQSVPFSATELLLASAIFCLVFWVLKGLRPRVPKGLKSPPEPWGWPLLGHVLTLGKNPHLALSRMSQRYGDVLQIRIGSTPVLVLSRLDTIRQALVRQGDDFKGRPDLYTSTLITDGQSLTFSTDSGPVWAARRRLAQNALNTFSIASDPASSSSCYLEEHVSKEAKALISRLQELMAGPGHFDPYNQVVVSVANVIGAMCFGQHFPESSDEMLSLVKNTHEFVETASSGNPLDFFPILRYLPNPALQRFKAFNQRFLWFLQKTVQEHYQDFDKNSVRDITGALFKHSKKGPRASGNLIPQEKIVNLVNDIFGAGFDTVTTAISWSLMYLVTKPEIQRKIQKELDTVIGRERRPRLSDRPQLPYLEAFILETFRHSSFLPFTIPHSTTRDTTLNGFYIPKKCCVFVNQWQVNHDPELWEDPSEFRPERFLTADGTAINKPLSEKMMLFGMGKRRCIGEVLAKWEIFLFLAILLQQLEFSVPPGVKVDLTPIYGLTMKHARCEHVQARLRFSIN
Chain of Nuclear receptor subfamily 1 group I member 2 (Homo sapiens) (O75469 whole entry, looked up): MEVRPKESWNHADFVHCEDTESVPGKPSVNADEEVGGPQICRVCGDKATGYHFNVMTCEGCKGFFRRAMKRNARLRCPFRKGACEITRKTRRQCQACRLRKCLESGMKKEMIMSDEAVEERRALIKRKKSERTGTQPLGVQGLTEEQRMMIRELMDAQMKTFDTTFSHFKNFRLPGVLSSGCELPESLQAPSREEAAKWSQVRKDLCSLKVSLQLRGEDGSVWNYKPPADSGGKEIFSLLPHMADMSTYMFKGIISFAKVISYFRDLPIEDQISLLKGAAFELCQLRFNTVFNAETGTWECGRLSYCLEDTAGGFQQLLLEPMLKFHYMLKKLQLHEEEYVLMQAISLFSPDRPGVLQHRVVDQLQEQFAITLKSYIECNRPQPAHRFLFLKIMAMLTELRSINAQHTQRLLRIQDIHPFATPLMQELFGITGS
Chain of Cytochrome P450 2C19 (Homo sapiens) (P33261 whole entry, looked up): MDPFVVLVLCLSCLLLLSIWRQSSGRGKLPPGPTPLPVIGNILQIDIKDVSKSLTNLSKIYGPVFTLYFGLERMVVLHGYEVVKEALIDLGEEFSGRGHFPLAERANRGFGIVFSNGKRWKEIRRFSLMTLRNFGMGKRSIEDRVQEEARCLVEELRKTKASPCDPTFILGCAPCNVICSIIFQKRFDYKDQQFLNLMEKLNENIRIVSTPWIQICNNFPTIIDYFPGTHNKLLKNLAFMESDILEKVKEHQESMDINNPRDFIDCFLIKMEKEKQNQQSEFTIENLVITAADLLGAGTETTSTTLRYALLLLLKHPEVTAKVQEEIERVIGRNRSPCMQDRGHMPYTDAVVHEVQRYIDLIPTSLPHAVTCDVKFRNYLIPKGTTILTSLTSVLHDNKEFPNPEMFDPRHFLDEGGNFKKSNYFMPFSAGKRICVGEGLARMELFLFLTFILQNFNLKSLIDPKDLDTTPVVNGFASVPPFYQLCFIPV
Chain of Cytochrome P450 2D6 (Homo sapiens) (P10635 whole entry, looked up): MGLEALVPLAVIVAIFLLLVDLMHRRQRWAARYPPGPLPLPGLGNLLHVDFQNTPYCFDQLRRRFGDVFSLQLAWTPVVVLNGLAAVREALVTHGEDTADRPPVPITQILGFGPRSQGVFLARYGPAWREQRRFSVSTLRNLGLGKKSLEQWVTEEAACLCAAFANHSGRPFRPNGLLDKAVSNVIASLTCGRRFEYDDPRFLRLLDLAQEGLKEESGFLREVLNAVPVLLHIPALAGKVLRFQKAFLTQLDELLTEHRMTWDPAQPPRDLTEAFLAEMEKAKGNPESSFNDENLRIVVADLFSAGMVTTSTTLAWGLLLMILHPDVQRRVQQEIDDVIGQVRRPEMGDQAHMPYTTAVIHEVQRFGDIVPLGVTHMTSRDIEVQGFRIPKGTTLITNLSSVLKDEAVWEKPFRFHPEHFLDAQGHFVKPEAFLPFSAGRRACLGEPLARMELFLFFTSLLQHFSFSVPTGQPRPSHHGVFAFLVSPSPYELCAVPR
Chain of Voltage-gated inwardly rectifying potassium channel KCNH2 (Homo sapiens) (Q12809 whole entry, looked up): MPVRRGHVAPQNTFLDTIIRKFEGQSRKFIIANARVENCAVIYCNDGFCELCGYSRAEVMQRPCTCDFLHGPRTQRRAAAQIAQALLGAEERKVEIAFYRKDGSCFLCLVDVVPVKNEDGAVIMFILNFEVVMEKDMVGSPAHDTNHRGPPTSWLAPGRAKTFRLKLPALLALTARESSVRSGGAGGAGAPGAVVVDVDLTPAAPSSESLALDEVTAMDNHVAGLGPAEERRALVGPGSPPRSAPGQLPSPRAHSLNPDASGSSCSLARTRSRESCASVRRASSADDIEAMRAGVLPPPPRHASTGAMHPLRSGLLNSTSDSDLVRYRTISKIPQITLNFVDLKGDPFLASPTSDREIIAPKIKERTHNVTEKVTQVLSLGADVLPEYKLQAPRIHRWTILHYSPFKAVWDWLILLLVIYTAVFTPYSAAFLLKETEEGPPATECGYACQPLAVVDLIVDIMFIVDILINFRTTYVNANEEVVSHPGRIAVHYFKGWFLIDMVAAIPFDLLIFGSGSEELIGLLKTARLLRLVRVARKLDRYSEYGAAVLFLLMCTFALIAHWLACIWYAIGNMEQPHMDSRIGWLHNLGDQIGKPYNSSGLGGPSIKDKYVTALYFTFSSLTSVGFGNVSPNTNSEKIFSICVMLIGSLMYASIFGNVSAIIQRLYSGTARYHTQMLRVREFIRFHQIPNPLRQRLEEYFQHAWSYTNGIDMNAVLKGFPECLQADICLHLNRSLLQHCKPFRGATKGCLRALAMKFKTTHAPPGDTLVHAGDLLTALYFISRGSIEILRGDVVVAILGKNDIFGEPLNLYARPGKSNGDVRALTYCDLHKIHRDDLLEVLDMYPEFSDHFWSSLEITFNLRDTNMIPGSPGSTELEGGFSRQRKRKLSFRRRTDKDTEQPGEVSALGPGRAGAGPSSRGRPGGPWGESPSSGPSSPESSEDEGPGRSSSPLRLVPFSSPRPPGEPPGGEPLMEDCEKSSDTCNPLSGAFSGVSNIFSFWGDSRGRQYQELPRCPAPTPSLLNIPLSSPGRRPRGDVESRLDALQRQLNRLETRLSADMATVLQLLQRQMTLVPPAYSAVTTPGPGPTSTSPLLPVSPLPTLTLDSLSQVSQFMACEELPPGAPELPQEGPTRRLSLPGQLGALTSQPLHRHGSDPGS
Chain of Cytochrome P450 3A4 (Homo sapiens) (P08684 whole entry, looked up): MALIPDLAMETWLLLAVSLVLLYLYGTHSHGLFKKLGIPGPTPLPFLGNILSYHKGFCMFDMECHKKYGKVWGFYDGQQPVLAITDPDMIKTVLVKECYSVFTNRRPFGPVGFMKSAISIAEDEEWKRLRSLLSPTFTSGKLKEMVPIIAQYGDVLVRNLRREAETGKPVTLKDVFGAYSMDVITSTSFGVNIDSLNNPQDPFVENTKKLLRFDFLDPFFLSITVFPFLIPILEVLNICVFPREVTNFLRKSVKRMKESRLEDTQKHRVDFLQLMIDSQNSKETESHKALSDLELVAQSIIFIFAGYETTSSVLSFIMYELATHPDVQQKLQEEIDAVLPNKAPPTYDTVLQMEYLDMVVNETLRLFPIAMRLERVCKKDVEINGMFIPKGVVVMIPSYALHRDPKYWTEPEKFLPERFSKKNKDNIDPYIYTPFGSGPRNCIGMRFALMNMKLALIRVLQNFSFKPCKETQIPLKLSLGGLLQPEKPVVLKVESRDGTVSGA

With `NNc1nncc2ccccc12`, the activity change, negative = cytotoxicity in test [1] is -14.8% [at 19 µM] (inactive); in [5], 6.87% [at 19 µM] (inactive). The Potency result in test [2], in test [3], in test [6] and in [8] was “inactive” throughout. The outcome in [4], in test [7] and in test [10] was inactive. Also, the Potency is 48.6 µM (active) in test [5] and 0.112 µM (active) in test [9].
`CCCCCC/C(C=O)=C\c1ccccc1`: the Potency entry in test [1], in [2], in [3], in test [11], in [5] and in [6] was “inactive” in each case. The Potency result in [13], in test [8], in [14], in test [15] and in test [19] was “inactive” each time. Besides, the compound was called inactive in test [12], in [7] and in test [10]. The Potency in test [16] was 40.4 µM (active) and 20 µM (active); in test [17] it was 35.6 µM (active); in test [18], 22.7 µM (active) and 8.94 µM (active).
As to `O=C(O)[C@H](O)[C@@H](O)[C@H](O)[C@H](O)CO`, the Potency result in [1], in [2], in [3], in test [5], in test [8] and in test [14] was “inactive” in each case. Moreover, the Potency result in test [20] and in test [19] was “inactive” throughout. In addition, the compound was called inactive in test [4], in [7] and in test [10]. For the same compound, the max activation in test [9] is -0.835% (inactive) and -2.16% (inactive). In test [16], the Potency is 89.2 µM (active). Besides, the activity change, negative = inhibition in [17] is 3.47% [at 4.07 µM] (inactive).
On to `O=C(O)CC(C(=O)O)C(CC(=O)O)C(=O)O` (stereo unspecified), for which the Potency entry in test [1], in test [2], in test [3], in [5], in test [6] and in test [13] was “inactive” in each case. For the same compound, the Potency entry in [8], in test [14], in test [15], in test [17] and in [19] was “inactive” in each case. In addition, the outcome in test [4], in test [7] and in test [10] was inactive.
Consider `O=C(O)c1ccccc1C(c1ccc(O)cc1)c1ccc(O)cc1`, for which the Potency entry in test [1], in test [2], in [3], in [11], in test [5] and in test [6] was “inactive” in each case. In addition, the Potency entry in [13], in [8], in test [15], in test [16] and in test [18] was “inactive” each time. For the same compound, the outcome in test [12], in test [7] and in test [10] was inactive. The Potency in test [14] is 2.44 µM (active) and inactive.
On to `CCCCC(CC)COC(=O)CS` (stereo unspecified), for which the Potency entry in test [1], in test [2], in [3], in test [11], in test [5] and in test [6] was “inactive” throughout. In addition, the Potency entry in [8] and in test [14] was “inactive” throughout. For the same compound, the compound was classed as inactive in test [12], in test [7] and in [10]. The Potency in test [15] is 28.6 µM (active); in test [16], 25.5 µM (active) and inactive; in [17], 64.1 µM (active) and 71 µM (active); in [18], 64.1 µM (active) and inactive; in [19], 40.4 µM (active).
On to `C[C@H]1C[C@H]2[C@@H]3CCC4=CC(=O)C=C[C@]4(C)[C@@]3(F)[C@@H](O)C[C@]2(C)[C@@]1(O)C(=O)CO`, for which the Potency result in test [2], in test [3], in test [5], in test [6] and in test [8] was “inactive” in each case. For the same compound, the compound was called inactive in [4], in test [7] and in test [10]. For the same compound, the Potency in test [18] is 22.4 µM (active) and inactive.
